Paper PMC5540273 (PLoS ONE, 2017)

Key:
Conditions in all cases: concentration: 1 μM, replicates: in singlicate; n = 1
[1] = test system: RIPK5
[2] = test system: ROCK1
[3] = test system: ROCK2
[4] = test system: ROS1
[5] = test system: RPS6KA4(Kin.Dom.1-N-terminal)
[6] = test system: RPS6KA4(Kin.Dom.2-C-terminal)
[7] = test system: RPS6KA5(Kin.Dom.1-N-terminal)
[8] = test system: RPS6KA5(Kin.Dom.2-C-terminal)
[9] = test system: T1, RSK1(Kin.Dom.1-N-terminal)
T1 construct: gene RPS6KA1

[10] = test system: T2, RSK1(Kin.Dom.2-C-terminal)
T2 construct: gene RPS6KA1

[11] = test system: T3, RSK2(Kin.Dom.1-N-terminal)
T3 construct: gene RPS6KA3

[12] = test system: T4, RSK2(Kin.Dom.2-C-terminal)
T4 construct: gene RPS6KA3

[13] = test system: T5, RSK3(Kin.Dom.1-N-terminal)
T5 construct: gene RPS6KA2

[14] = test system: T6, RSK3(Kin.Dom.2-C-terminal)
T6 construct: gene RPS6KA2

[15] = test system: T7, RSK4(Kin.Dom.1-N-terminal)
T7 construct: gene RPS6KA6

[16] = test system: T8, RSK4(Kin.Dom.2-C-terminal)
T8 construct: gene RPS6KA6

[17] = test system: S6K1
[18] = test system: SBK1
[19] = test system: SGK2
[20] = test system: SGK3
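Also: KINOMEscan kinase panel screen.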

SMILES	%Inh [1]	%Inh [2]	%Inh [3]	%Inh [4]	%Inh [5]	%Inh [6]	%Inh [7]	%Inh [8]	%Inh [9]	%Inh [10]	%Inh [11]	%Inh [12]	%Inh [13]	%Inh [14]	%Inh [15]	%Inh [16]	%Inh [17]	%Inh [18]	%Inh [19]	%Inh [20]
Cc1nnc(-c2ccc3occ(-c4ccc(C(C)O)cc4)c3c2)o1 (stereo not drawn)	0%	5%	0%	0%	9%	25%	20%	0%	9%	1%	3%	0%	0%	3%	19%	7%	0%	0%	0%	0%
O=C1NC(=O)C(N2CCc3ccccc32)=C1c1cccc(Cl)c1 [SB-408010]	9%	0%	0%	0%	4%	0%	9%	0%	0%	11%	0%	0%	10%	21%	35%	11%	0%	5%	0%	0%
COc1cc(Nc2nccc(N3CCC(NC(=O)c4cccc(NC(C)=O)c4)C3)n2)cc(OC)c1OC (stereo not drawn) [GSK1379754]	0%	32%	49%	44%	23%	0%	11%	0%	58%	0%	3%	22%	26%	0%	1%	0%	10%	9%	0%	0%
COc1cc2c(cc1OCCN1CCN(C)CC1)ncc1c3ccc(C#N)cc3[nH]c21	33%	98.1%	99.4%	0%	0%	0%	0%	71%	0%	26%	61%	42%	33%	47%	67%	44%	53%	72%	43%	19%
COCCNC(=O)c1ccc(-c2cc(C(=O)NC3CC3)cc(F)c2C)cc1 [GW868318]	38%	37%	47%	5%	36%	6%	18%	21%	21%	18%	40%	29%	16%	0%	41%	0%	29%	48%	20%	21%
COc1ccc(Nc2ncc(C#N)c(Nc3ccccc3C(N)=O)n2)cc1N1CCN(C)CC1.Cl [GSK1558669]	98.7%	87%	91.2%	97%	100%	97%	98%	44%	99.7%	47%	100%	7%	99.7%	11%	100%	50%	99.9%	93.9%	58%	95.3%
c1ccc(-c2n[nH]cc2-c2ccnc3ccccc23)nc1 [GW271431]	0%	0%	0%	28%	11%	0%	9%	4%	21%	12%	0%	0%	0%	0%	0%	48%	1%	9%	6%	10%
Cc1c(Cn2c(C)nn3c(=O)cc(N4CCOC(C)C4)nc23)cccc1C(F)(F)F (stereo not drawn) [GSK2344444]	0%	0%	10%	14%	21%	0%	0%	0%	0%	6%	10%	0%	3%	0%	1%	17%	9%	33%	0%	0%
Cc1c2ccc(N(C)c3ccnc(Nc4cccc(S(N)(=O)=O)c4)n3)cc2nn1Cc1ccccc1.Cl.Cl [GW787226]	28%	48%	0%	62%	18%	0%	0%	0%	0%	19%	18%	0%	0%	0%	6%	0%	65%	0%	0%	0%
O=C(NCCNc1ccnc(Nc2ccc(F)cc2)n1)Nc1ccccc1F [GSK1379880]	0%	40%	9%	0%	4%	0%	0%	15%	1%	0%	0%	0%	0%	0%	0%	2%	9%	41%	0%	0%
Cl.Oc1cccc(Nc2ccnc3cc(-c4ccncc4)ccc23)c1 [GW494601]	0%	88%	72%	34%	0%	0%	16%	16%	0%	13%	12%	23%	0%	0%	0%	29%	0%	34%	0%	3%
CC(C)Oc1ccc2c(-c3ccnc(Nc4ccc(N5CCN(C)CC5)cc4)n3)cnn2n1 [GW696155]	77%	98.8%	99.7%	51%	0%	99.8%	0%	98.9%	34%	90%	44%	28%	7%	77%	0%	95.1%	44%	88%	52%	58%
NS(=O)(=O)c1cccc(-c2ccc3nccc(-c4cccc(S(N)(=O)=O)c4)c3c2)c1 [GW867253]	11%	37%	37%	0%	0%	0%	4%	7%	0%	23%	31%	56%	0%	11%	12%	30%	16%	0%	0%	0%
[2H]C([2H])(c1cccc(C(F)(F)F)c1C)n1ccn2c(=O)nc(N3CCOCC3)cc12 [GSK2336394]	0%	8%	0%	22%	17%	0%	2%	0%	5%	0%	0%	18%	9%	0%	0%	21%	12%	24%	1%	0%
O=C(c1ccc(-c2cc(-c3c[nH]nc3-c3ccccn3)ccn2)cc1)N1CCOCC1 [GW812171]	22%	0%	24%	0%	6%	0%	0%	0%	14%	0%	31%	0%	0%	0%	9%	24%	13%	0%	0%	16%
Cn1ccc2ncnc(Oc3ccc(NC(=O)Nc4ccncc4)c(Cl)c3)c21	0%	0%	0%	0%	0%	0%	13%	0%	0%	0%	0%	0%	0%	0%	0%	0%	0%	0%	2%	0%
Cl.Nc1ncnc2occ(-c3ccc(NC(=O)Nc4cc(C(F)(F)F)ccc4F)cc3)c12 [SB-707548]	28%	38%	74%	50%	48%	0%	63%	16%	18%	30%	25%	27%	67%	77%	0%	39%	81%	2%	9%	19%
COc1cc2ncn(-c3cc(OCc4sccc4Cl)c(C(N)=O)s3)c2cc1OC [GSK448459]	0%	26%	23%	6%	13%	0%	5%	0%	12%	0%	30%	21%	10%	0%	14%	20%	3%	4%	0%	0%
NS(=O)(=O)c1cccc(-c2ccc3ncc(N4CCOCC4)nc3c2)c1 [GSK1535721]	8%	0%	0%	2%	4%	0%	8%	13%	0%	6%	15%	7%	0%	0%	0%	0%	10%	0%	0%	9%
COc1ccc(Nc2nccc(N3CCC(NC(=O)Nc4cccc(C(C)=O)c4)C3)n2)cc1 (stereo not drawn) [GSK1379731]	0%	25%	0%	4%	2%	0%	0%	0%	0%	0%	0%	0%	1%	0%	0%	2%	9%	20%	0%	0%
CCCCCc1nc2c(N)ncnc2n1CCCCC [SKF-97255]	8%	90.1%	59%	1%	6%	0%	14%	9%	8%	11%	32%	0%	0%	7%	20%	0%	13%	0%	0%	0%
